Shown are actives, neighbours in structure and some others; about 19% of the full set was active somewhere.
HT1080 IDH1KD tx = qHTS for induction of synthetic lethality in tumor cells producing 2HG: qHTS for the HT-1080-IDH1KD cell line; HT-1080 IDH1 knockdown viability, ATP luminescence, 48 h; Potency, µM (top dose mostly 46.1 µM), for the others: top-dose activity, negative = toxicity, hits mostly cytotoxic; 360,000 compounds, 2% hits; AID 686971, 2013;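 further: potency means the concentration at half of the fitted maximal effect; 0% = DMSO wells and -100% = cell-free medium wells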
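Knockdown cells (IDH1KD HT-1080) received compounds 2 h after plating at 750 cells/well and were kept 48 h at 37 °C in 5% FBS RPMI. A CellTiter-Glo luminescence read gave % activity for curve fitting.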
TDP1 cell CPT = qHTS for Inhibitors of human tyrosyl-DNA phosphodiesterase 1 (TDP1): qHTS in cells in presence of CPT; chicken DT40 Tdp1-/-;hTDP1 cells + 20 nM CPT, ATP luminescence, 48 h; Potency, µM (doses to about 46.2 µM), for the others: at the highest dose activity change, negative = growth inhibition, actives largely listed as inhibitors; 420,000 compounds, 12% hits; AID 686979, 2013; further: potency means the concentration at half of the fitted maximal effect; nearly all actives have a fitted effect of over 55% in size
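Chicken DT40 Tdp1-/- cells stably complemented with human TDP1 were seeded at 400 cells/well in medium containing 20 nM camptothecin, exposed to pin-transferred compounds, and grown at 37 °C for at least 48 hr. Viability was read as ATP luminescence.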
IL1B secr inh = qHTS for Inhibitors of Inflammasome Signaling: IL-1-beta AlphaLISA Primary Screen. activity change, % at 57.5 µM. THP-1 LPS/ATP IL-1B secretion, AlphaLISA, 16 h; stronger effect = lower value. 360,000 compounds, 4.7% hits; in the data active means activity change below about -50%; inconclusive means mostly about -30% to -49%
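THP-1 cells pretreated 1 hr with compounds (up to 57.5 uM final), then stimulated with LPS (250 ng/mL final) plus ATP (1.25 mM final); secreted IL-1B measured by AlphaLISA after 16 hr, decreased signal indicating inhibition.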
DT40 TDP1 no CPT = qHTS for Inhibitors of human tyrosyl-DNA phosphodiesterase 1 (TDP1): qHTS in cells in absence of CPT; DT40 Tdp1-/- hTDP1 cells, no CPT, ATP luminescence, 48 h; Potency, µM (highest dose often 46.2 µM), for inactives: at the highest dose activity change, negative = growth inhibition, actives largely listed as inhibitors; 420,000 compounds, 15% hits; further: potency means the concentration at half of the fitted maximal effect; nearly all actives have a fitted effect of over 55% in size
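Growth of hTDP1-complemented DT40 Tdp1-knockout cells is measured by ATP luminescence after at least 48 hr compound exposure at 37 °C, with DMSO substituting for the 20 nM CPT used in the parallel screen.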
HT1080-NT tox = qHTS for induction of synthetic lethality in tumor cells producing 2HG: qHTS for the HT-1080-NT fibrosarcoma cell line; 360,000 compounds, 1.6% hits; AID 686970, 2013; HT-1080-NT fibrosarcoma viability, CellTiter-Glo ATP luminescence, 48 h; Potency, µM (highest dose often 46.1 µM), for inactives: top-dose activity, negative = less viability, actives largely listed as cytotoxic;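 further: NT is the 2HG producing partner of a matched IDH1 knockdown line; potency means the concentration at half of the fitted maximal effect; 0% = DMSO-treated cells and -100% = media-only wells without cells; nearly all actives have a fitted effect of over 55% in size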
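Fibrosarcoma NT cells, 750 per well in 5% FBS RPMI, were exposed to compound for 48 hours. Viability: CellTiter-Glo luminescence.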
Starred values were filed as active, the others as inactive; i = inactive; ? = inconclusive; . = no result shown; [ ] = remark or other dose. Unless noted, the call rests on the fitted dose curve; in most records, active means well fitted curve in the direction sought with a large enough effect; inconclusive means small, poorly fitted or top-dose-only effect, or another doubt; inactive means no such curve, though single readings can be large; an effect the other way counts as inactive or inconclusive. Unless noted, on the % scale 0 is the no-effect control and ±100 the full control effect.

SMILES	HT1080 IDH1KD tx	TDP1 cell CPT	IL1B secr inh	DT40 TDP1 no CPT	HT1080-NT tox
Cc1cc(C)c2cc(C=O)c(Cl)nc2c1	-25%	1.2µM*	36	1µM*	?
O=C1C2=C(Nc3ccccc3SC2c2ccc(Cl)c(Cl)c2)c2ccccc21 (centres undefined)	.	15µM*	.	26µM*	.
CCOc1ccccc1NS(=O)(=O)c1ccc2c(c1)CC(C)N2C(=O)C1CCC1 (centres undefined)	.	23µM*	.	15µM*	.
CCCCCCCN1C2=NCCN2c2ccccc21	-12%	12µM*	-55*	18µM*	-19%
CCOC(=O)c1c(NC(=O)CCS(=O)(=O)c2ccccc2)sc2c1CC(C)(C)NC2(C)C	22%	-98%	i	?	3%
Cc1cccn2c(=O)c(/C=C(\C#N)C(N)=O)c(N3CCN(Cc4ccc5c(c4)OCO5)CC3)nc12	-15%	?	-51*	?	-2%
CCOc1cccc(C2Oc3nc(SC)nnc3-c3ccccc3N2C(C)=O)c1OC (centres undefined)	.	-27%	.	-26%	.
COc1cccc(CC(=O)Nc2ccc(-c3nc4ccccc4s3)cc2)c1	.	-21%	.	-5%	.
COc1ccccc1N(CC(=O)NC(C)(C)C)S(=O)(=O)c1cccs1	-1%	?	5	?	1%
COCOCCn1cc(CN2CCS(=O)(=O)N(Cc3ccc(-c4ccc(Cl)cc4)cc3)C(C(C)C)C2=O)nn1 (centres undefined)	-1%	18µM*	46	21µM*	-13%
CC(CC(=O)Nc1cccnc1)c1ccccc1 (centres undefined)	1%	-1%	-9	3%	4%
CC(=O)/C(=C\Nc1ccc(OCc2ccccc2)cc1)c1ccccc1	19%	18µM*	-6	29µM*	6%
O=C(CSc1nccn1Cc1ccccc1)Nc1ccc2c(c1)OCCO2	.	8%	.	-17%	.
CC(C(=O)NCc1ccc(Cl)cc1)n1ccc2cc(S(=O)(=O)N3CCCCCC3)ccc21 (centres undefined)	.	?	.	18µM*	.
COc1cccc(Cn2c(CNC(=O)C(C)C)nc3cccnc32)c1	.	-10%	.	13%	.
COC(=O)C1(C)CCCC2(C)C3CCC(C(C)C)C(CO)C3C(CO)CC12 (centres undefined)	-6%	?	-60*	?	-19%
COc1ccccc1N(CC(=O)NCCN1CCOCC1)S(=O)(=O)c1ccccc1	7%	-3%	4	-2%	4%
CN(CC1CCOCC1)C(=O)CC1C(=O)NCCN1Cc1cccc(Oc2ccccc2)c1 (centres undefined)	2%	-23%	1	?	0%
CCOC(=O)c1ccc(CN(Cc2ccc(C)cc2)S(=O)(=O)c2ccc(NC(C)=O)cc2)cc1	.	?	.	15µM*	.
O=C(COC(=O)COc1ccc(Cl)cc1)Nc1ccc(N2CCOCC2)cc1	14%	-1%	-4	6%	23%
CCOc1ccc2nc3cc(NCc4ccc(OC)cc4)ccc3c(N)c2c1	?	15µM*	-9	21µM*	?
O=C(CSc1nc2ccccc2nc1N1CCOCC1)N1CCN(c2ccccc2)CC1	-10%	21µM*	-27	12µM*	-27%
N[C@@H](Cc1cnc[nH]1)C(=O)O	.	0%	.	-14%	.
CN(CCOc1ccc(Cl)cc1)c1ccc(S(=O)(=O)N2CCCCC2)cn1	-12%	18µM*	0	23µM*	4%
CCOC(=O)N(C)c1c(CC)nc2c(OCC(=O)C(C)(C)C)cccn12	20%	-22%	8	-20%	4%
SMILES	HT1080 IDH1KD tx	TDP1 cell CPT	IL1B secr inh	DT40 TDP1 no CPT	HT1080-NT tox
Nn1cc(Br)c(=O)[nH]c1=O	.	-4%	.	-21%	.
COC(=O)c1ccc(NC(=O)COc2ccc([N+](=O)[O-])cc2)cc1	-7%	0%	5	-8%	-2%
COc1ccc(-n2c(=O)c(-c3cccs3)nc3cncnc32)cc1	.	9%	.	12%	.
Cc1ccc(C(=O)/C=C/c2ccco2)c(O)c1	-15%	?	-19	-29%	-6%
CCN(C(=O)C1CCN(S(=O)(=O)c2ccc3c(c2)CCCN3C(C)=O)CC1)c1cccc(C)c1	.	?	.	23µM*	.
Cc1cccc2nc(-c3ccccn3)c(Nc3ccccc3)n12	.	4.1µM*	.	4.1µM*	.
CCOC(=O)c1c(C)nc2sc(C(=O)Nc3ccccc3)c(N)c2c1-c1ccc(OC)cc1	?	?	-5	15µM*	?
Cc1ccc(S(=O)(=O)N(CC(=O)NCCSc2ccccn2)c2ccc(C)c(C)c2)cc1	-11%	?	-53*	?	-11%
CN(C)c1nc(NCc2ccccc2)nc(N/N=C/c2cccc(Br)c2)n1	?	5.8µM*	-5	7.3µM*	-17%
COc1ccccc1S(=O)(=O)N(C)C[C@@H]1Oc2ncc(-c3ccc(C)cc3)cc2C(=O)N([C@H](C)CO)C[C@@H]1C	-12%	?	-13	16µM*	-6%
O=C(c1ccco1)N1CCN(c2ncnc3sc4c(c23)CCC4)CC1	?	?	0	20µM*	-28%
CCOC(=O)c1ccc(S(=O)(=O)Nc2ccccc2-c2nnn(CC)n2)cc1	4%	15µM*	-16	9.2µM*	5%
COCC(COS(N)(=O)=O)Cc1ccccc1 (centres undefined)	1%	4%	24	-9%	3%
Cc1ccc(NC(=O)CCCCCCCCCCC2COCCO2)c(C)c1 (centres undefined)	11%	21µM*	1	18µM*	12%
COc1ccccc1OCC(=O)NNC(=O)c1ccoc1C	-19%	15µM*	-9	?	7%
CCOC(=O)c1c(C)[nH]c(C(=O)CN2C(=O)NC(C)(c3ccc(C)cc3)C2=O)c1C (centres undefined)	-25%	?	-8	23µM*	-26%
COc1ccc(CCNC(=O)CNC(=O)c2nn(-c3ccc(OC)c(OC)c3)c(=O)c3ccccc23)cc1OC	-1%	-28%	-6	9.2µM*	2%
c1ccc(NN(Cc2ccccn2)c2ccccc2)cc1	-9%	-2%	3	?	-10%
CC(=O)c1ccc(N2CCN(S(=O)(=O)c3cc4c(cc3C)NC(=O)CO4)CC2)cc1	?	-24%	1	?	?
Cc1ccccc1NC1=C(Cl)C(=O)N(C2CCCCC2)C1=O	-5%	?	-93*	?	0%
